From PubChem BioAssay AID449739 (Vanderbilt High Throughput Screening Facility, 2010)
Out of some 100,000 compounds screened, about 4,200 (4.2%) were called active.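 How the source made its calls: active means single-dose well whose peak fluorescence ratio is a statistical outlier from its plate by either plate-standardised score or position-corrected B-score; inactive means the rest.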 For the sample, actives were picked, then their nearest neighbours and some compounds at random.

Each compound was assayed against Voltage-dependent T-type calcium channel subunit alpha-1H (Homo sapiens) (UniProt O95180) (assay: Cav3.2 calcium influx blockers – cell-based, Fluo-4 calcium fluorescence, FDSS, MLSMR library, primary screen (AID 449739)). Conditions: Cav3.2-expressing cells, at 10 µM, stronger effect = lower value.
Sequence of Voltage-dependent T-type calcium channel subunit alpha-1H (Homo sapiens) (O95180 whole entry, looked up): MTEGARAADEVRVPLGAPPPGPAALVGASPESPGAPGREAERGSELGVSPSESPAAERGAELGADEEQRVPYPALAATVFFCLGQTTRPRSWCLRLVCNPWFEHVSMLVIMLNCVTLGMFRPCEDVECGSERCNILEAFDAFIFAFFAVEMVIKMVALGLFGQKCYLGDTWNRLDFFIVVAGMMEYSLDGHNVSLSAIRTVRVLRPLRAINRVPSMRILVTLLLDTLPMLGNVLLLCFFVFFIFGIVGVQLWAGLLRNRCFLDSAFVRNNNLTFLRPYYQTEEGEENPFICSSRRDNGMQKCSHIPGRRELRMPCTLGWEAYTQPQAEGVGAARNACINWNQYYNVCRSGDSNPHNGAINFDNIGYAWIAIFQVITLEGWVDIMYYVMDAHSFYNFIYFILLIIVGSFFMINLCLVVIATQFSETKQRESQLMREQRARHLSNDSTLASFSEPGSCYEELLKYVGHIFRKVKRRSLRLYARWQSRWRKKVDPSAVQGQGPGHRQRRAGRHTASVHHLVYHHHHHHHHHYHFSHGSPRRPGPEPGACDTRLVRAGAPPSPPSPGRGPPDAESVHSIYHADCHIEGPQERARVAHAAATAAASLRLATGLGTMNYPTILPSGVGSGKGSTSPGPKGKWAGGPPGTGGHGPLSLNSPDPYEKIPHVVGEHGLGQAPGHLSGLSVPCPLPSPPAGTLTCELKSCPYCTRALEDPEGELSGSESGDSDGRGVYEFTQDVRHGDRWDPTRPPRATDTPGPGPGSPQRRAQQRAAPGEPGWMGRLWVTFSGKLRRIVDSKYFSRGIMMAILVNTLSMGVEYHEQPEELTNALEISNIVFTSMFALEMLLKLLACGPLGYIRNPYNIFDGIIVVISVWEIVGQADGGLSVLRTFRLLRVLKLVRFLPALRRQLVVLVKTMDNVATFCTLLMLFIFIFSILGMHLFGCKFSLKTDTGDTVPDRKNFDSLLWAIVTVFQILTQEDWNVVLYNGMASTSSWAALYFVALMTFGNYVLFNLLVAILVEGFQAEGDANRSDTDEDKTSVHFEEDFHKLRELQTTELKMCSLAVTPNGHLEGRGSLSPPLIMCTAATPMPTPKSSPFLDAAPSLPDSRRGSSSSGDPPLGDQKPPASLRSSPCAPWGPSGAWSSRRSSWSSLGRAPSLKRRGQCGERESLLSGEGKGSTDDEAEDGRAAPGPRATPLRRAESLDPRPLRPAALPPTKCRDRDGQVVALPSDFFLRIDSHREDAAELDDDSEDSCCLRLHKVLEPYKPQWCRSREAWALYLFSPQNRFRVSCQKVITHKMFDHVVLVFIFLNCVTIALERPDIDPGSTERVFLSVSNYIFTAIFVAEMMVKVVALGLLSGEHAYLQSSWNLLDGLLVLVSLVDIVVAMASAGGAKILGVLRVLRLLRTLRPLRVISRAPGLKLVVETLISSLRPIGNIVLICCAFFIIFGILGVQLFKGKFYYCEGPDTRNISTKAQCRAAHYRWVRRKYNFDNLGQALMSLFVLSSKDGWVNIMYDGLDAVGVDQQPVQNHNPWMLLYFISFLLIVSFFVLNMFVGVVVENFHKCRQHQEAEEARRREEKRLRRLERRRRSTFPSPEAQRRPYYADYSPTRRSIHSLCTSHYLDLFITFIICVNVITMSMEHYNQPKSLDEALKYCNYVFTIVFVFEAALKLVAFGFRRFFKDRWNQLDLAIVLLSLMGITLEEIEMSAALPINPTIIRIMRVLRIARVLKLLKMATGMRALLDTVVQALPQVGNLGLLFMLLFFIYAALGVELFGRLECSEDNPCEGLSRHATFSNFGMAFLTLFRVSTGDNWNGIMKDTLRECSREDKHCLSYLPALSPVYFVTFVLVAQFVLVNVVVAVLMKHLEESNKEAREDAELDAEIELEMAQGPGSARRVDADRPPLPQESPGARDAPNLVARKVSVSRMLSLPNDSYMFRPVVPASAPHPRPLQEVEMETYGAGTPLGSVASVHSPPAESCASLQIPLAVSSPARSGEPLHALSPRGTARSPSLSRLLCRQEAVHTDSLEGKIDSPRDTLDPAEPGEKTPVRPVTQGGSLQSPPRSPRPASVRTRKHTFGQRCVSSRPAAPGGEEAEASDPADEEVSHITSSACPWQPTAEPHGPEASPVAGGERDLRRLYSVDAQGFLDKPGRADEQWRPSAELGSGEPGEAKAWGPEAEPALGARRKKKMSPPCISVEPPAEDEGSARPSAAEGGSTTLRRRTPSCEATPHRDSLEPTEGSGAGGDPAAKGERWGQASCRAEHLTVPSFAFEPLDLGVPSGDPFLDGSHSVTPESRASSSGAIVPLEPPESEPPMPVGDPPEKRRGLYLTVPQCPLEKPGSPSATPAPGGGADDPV
With `Cc1ccc(C(=O)NC2CCN(C(=O)N3CCOCC3)CC2)cc1` the B-score was 1.24 (inactive).
In the case of `C#CCO[C@@H]1C[C@H](n2cnc3c(=O)[nH]c(NC(=O)C(C)C)nc32)O[C@@H]1CO`, the B-score is reported as 0.0144 (inactive).
`COc1ccc(-n2c(SCC(=O)Nc3sc4c(c3C#N)CCCC4)nnc2-c2ccc(O)cc2)cc1` was tested, and the B-score was -0.184 (inactive).
With `Cc1ccc(SCCN2C(=O)NC(C)(C)C2=O)cc1` the B-score was 0.269 (inactive).
With `c1ccc(-n2nnnc2NC2CCCCCC2)cc1` the B-score was 0.00228 (inactive).
In the case of `Cn1c(=O)n(C)c2cc(/C=N/NC(=O)c3cccc(Br)c3)ccc21`, the B-score is reported as 1.83 (inactive).
With `CCOc1cc(-c2noc(CCC(=O)N3CCOCC3)n2)ccc1OC` the B-score was 0.164 (inactive).
For `N#CC1=C(N)N(c2ccc(F)cc2)C(=O)C1`, the B-score was -0.201 (inactive).
In the case of `OCCCN1c2ccccc2Nc2nnc(-c3ccccc3)cc21`, the B-score is reported as 0.492 (inactive).
For `O=C(O)CC(c1ccccc1)n1cnnn1` (stereo not drawn), the B-score was 0.533 (inactive).
For `Cc1[nH]n(-c2ccc(Cl)cc2)c(=O)c1/C=N/n1c(C)nc2ccccc2c1=O`, the B-score was -2.58 (inactive).
For `O=C1c2ccccc2S(=O)(=O)c2cc(N3CCN(c4ccccn4)CC3)ccc21`, the B-score was 0.804 (inactive).
In the case of `CC/C=C/C(=O)N1CC2(CC(c3cccc(NC(=O)CC)c3)=NO2)C[C@H]1C(N)=O` (stereo partly drawn), the B-score is reported as 0.223 (inactive).
`O=C(NC1(C(F)(F)F)N=C2SCCN2C1=O)c1ccco1` (stereo not drawn) was tested, and the B-score was 0.645 (inactive).
`CCOc1ccc2nc(NCCNS(=O)(=O)c3ccccc3)c(C#N)cc2c1` was tested, and the B-score was 0.364 (inactive).
For `COC(=O)c1c(-c2cccs2)csc1NC(=O)CSc1ncnc2sc(C)c(C)c12`, the B-score was -0.978 (inactive).
In the case of `C#CCOCCOCCOCCNc1nc(N2CCN(C(=O)[C@H](C(C)C)n3cc(CCO)nn3)CC2)nc(N2CCN(C(=O)[C@H](C(C)C)n3cc(CCO)nn3)CC2)n1`, the B-score is reported as 0.0404 (inactive).
For `Cc1ccc(/C=N/NC(=O)C(NC(=O)c2ccccc2)c2n[nH]c(=O)c3ccccc23)cc1` (stereo not drawn), the B-score was -4.96 (active).
In the case of `CCCCC(=O)Nc1nc(C)c(-c2csc(Nc3ccc(Cl)cc3)n2)s1`, the B-score is reported as 0.015 (inactive).
In the case of `Cc1ccc(C(=O)NNC(=O)OC(C)(C)C)c(Cl)c1`, the B-score is reported as -0.27 (inactive).
For `N#Cc1nc(Cc2ccccc2)oc1NCCc1ccccc1`, the B-score was -6.7 (active).
For `Cc1ccc(CNC(=O)c2ccc3c(c2)S(=O)(=O)c2ccccc2C3=O)cc1`, the B-score was 0.00734 (inactive).
For `Cc1ccc(S(=O)(=O)NCC(=O)N2CCN(c3ccccn3)CC2)cc1`, the B-score was 0.189 (inactive).
For `O=C(Nc1ccn(Cc2ccccc2F)n1)c1ccc(COc2ccc(Cl)cc2Cl)o1`, the B-score was -5.79 (active).
With `CC1(OC(=O)CCc2ccccc2)C(=O)C=C2C=C(c3ccc(C#N)cc3)N(CCc3ccccn3)C=C2C1=O` (stereo not drawn) the B-score was 0.634 (inactive).
`CCS(=O)(=O)n1nc(-c2ccccc2)nc1SCc1ccccc1` was tested, and the B-score was -3.19 (active).
For `CCOc1cc(C)c(Cl)cc1S(=O)(=O)n1nnc2ccccc21`, the B-score was -2.51 (inactive).
In the case of `O=C(CN1CCN(S(=O)(=O)/C=C/c2ccccc2)CC1)NC(=O)NCc1ccco1`, the B-score is reported as 0.253 (inactive).
In the case of `CCOC(=O)CSc1ncc(-c2cccc(Cl)c2)cn1`, the B-score is reported as 0.28 (inactive).
With `CN1CCN(S(=O)(=O)c2ccc(N3CCN(S(=O)(=O)c4cccs4)CC3)nc2)CC1` the B-score was 1.73 (inactive).
In the case of `N#Cc1c(C(F)(F)F)cc(-c2ccccc2)nc1SCC(=O)N1CCOCC1`, the B-score is reported as 1.07 (inactive).
In the case of `O=C(NCCSCc1ccccc1)c1ccc(Cl)c(S(=O)(=O)N2CCOCC2)c1`, the B-score is reported as -3.48 (inactive).
With `C=CCn1c(N)cc(=O)nc1SCC(=O)Nc1cccc2ccccc12` the B-score was -0.0155 (inactive).
With `CCOc1ccccc1Oc1cn[nH]c1-c1ccc(OC)cc1O` the B-score was -3.81 (active).
In the case of `O=C(CC(O)(C(F)(F)F)C(F)(F)F)Nc1ccc(Cl)c(Cl)c1`, the B-score is reported as -6.32 (active).
With `COc1ccccc1CNC(=O)c1ccc(SC)cc1OC` the B-score was -2.74 (inactive).
In the case of `Cc1nc(NC(=O)c2cccc(Cl)c2)sc1-c1csc(Nc2cccc(Cl)c2)n1`, the B-score is reported as 1.63 (inactive).
With `CCOC(=O)Cc1csc(NC(=O)CSc2nc(C)cc(=O)[nH]2)n1` the B-score was -5.95 (active).
`COC(C[C@@H](O)C[C@H](O)[C@H](C)OCc1ccccc1)OC` was tested, and the B-score was 1.07 (inactive).
With `CC(C)(C)NS(=O)(=O)CC12CCC(CC1=O)C2(C)C` (stereo not drawn) the B-score was 0.0444 (inactive).
`CCn1c(O)c2ccc(C(=O)N=NC(=O)c3cccnc3)cc2c1O` was tested, and the B-score was -0.0483 (inactive).
For `CCOC(=O)COc1ccc(Cl)cc1C1NC(=O)NC(C)=C1C(C)=O` (stereo not drawn), the B-score was 0.0116 (inactive).
With `N#Cc1c(NC(=O)CSc2nc3ccccc3c(=O)n2Cc2ccco2)sc2c1CCCC2` the B-score was -5.99 (active).
